{"source": "PubChem BioAssay (NCATS)", "note": "Inconclusive results are not listed. A call without a number means that no potency is given here. Unmarked numbers belong to inactive results. Active and inactive are the calls of the source. Calls come from the whole dose curve; as a rule, active = well fitted cell-killing curve with a large enough effect; inconclusive = small, poorly fitted or top-dose-only effect, or effect the other way; inactive = flat fitted curve, though single readings scatter. Where a SMILES comes first, the peptide text is derived from it.", "data": [{"tested_on": "OV90", "test": "Primary qHTS to identify gynecologic anti-cancer compounds using libraries of approved drugs and bioactive compounds (AID 1345084); note: nearly all actives have a fitted effect of over 55% in size", "settings": "Gynecologic cancer cell panel viability, ATPlite luminescence, 48 h; series mostly up to 57.5 µM", "summary_of_the_method": "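Cytotoxicity screen measuring ATP content by luciferase luminescence. Each compound is applied at five concentrations for 48 h at 37 C with 5% CO2.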", "values": [{"smiles": "O=C(O)CC/C=C\\C[C@H]1CO[C@@H](c2ccccc2Cl)O[C@H]1c1ccccc1O", "Potency": "inactive"}, {"smiles": "CC1=CC2=C(C)C(=O)C(C)(O)C(O)C2CO1", "note": "(centres undefined)", "Potency": "inactive"}, {"smiles": "O=C(/C=C/c1ccccc1)OC[C@H]1O[C@@H](OC(=O)c2cc(O)c(O)c(O)c2)[C@H](O)[C@@H](O)[C@@H]1O", "Potency": "inactive"}, {"smiles": "CCC/C=C1\\OC(=O)C2=C1CCC(O)C2O", "note": "(centres undefined)", "Potency": "inactive"}, {"smiles": "C=C(CCO)C(=O)OCC1OCC(OC(=O)C(=C)CCO[C@@H]2O[C@H](CO)[C@@H](O)[C@H](O)[C@H]2O)C(O)C1O", "note": "(some centres undefined)", "Potency": "inactive"}, {"smiles": "COc1ccc(/C=C/C(N)=O)cc1OC", "Potency": "inactive"}, {"smiles": "Cc1nnc(-c2sc(NC(=O)[C@H](C(C)C)n3c(=O)[nH]c4ccccc4c3=O)nc2C)o1", "Potency": "inactive"}, {"smiles": "CNC(C)C(=O)NC(C(=O)N1CCCC1C(=O)Nc1cccc2ncccc12)C(C)C", "note": "(centres undefined)", "Potency": "inactive"}, {"smiles": "C=CC1(C)CC=C2C(CCC3C(C)(C(=O)O)CCCC23C)C1", "note": "(centres undefined)", "Potency": "inactive"}, {"smiles": "O=C(OCc1ccccc1O[C@@H]1O[C@H](CO)[C@@H](O)[C@H](O)[C@H]1O)C1(O)C=CCCC1O", "note": "(some centres undefined)", "Potency": "inactive"}, {"smiles": "CC/C=C/C(O)C(O)C1=C(C)C(=O)C2(O1)C(=O)NC(OC)(C(=O)c1ccccc1)C2O", "note": "(centres undefined)", "Potency": "inactive"}, {"smiles": "N[C@@H](CCNCc1ccc(Cl)cc1)C(=O)N1CCCCC1", "Potency": "inactive"}, {"smiles": "OC[C@@]1(O)CO[C@H](OC[C@H]2O[C@@H](OC(CCCCc3ccc(O)cc3)CCc3ccc(O)cc3)[C@H](O)[C@@H](O)[C@@H]2O)[C@@H]1O", "note": "(some centres undefined)", "Potency": "inactive"}, {"smiles": "CSCC[C@H](NC(=O)[C@H](CO)NC(=O)[C@H](CCC(=O)O)NC(C)=O)C(=O)N[C@H](C=O)CC(=O)O", "note": "(Ac-ESMD-aldehyde)", "activity change, negative = cytotoxicity": "-2.74% [at 11.6 µM]"}, {"smiles": "CC(C)(O)C(O)C(=O)OCc1ccc(O[C@@H]2O[C@H](CO)[C@@H](O)[C@H](O)[C@H]2O)cc1", "note": "(some centres undefined)", "Potency": "inactive"}, {"smiles": "C=C1C[C@H](O)[C@@H](O)[C@@]2(C)C1[C@@H](O)[C@H]1OC(=O)C3[C@@H](C)[C@@H](O)[C@H](O)C2[C@]31C", "note": "(some centres undefined)", "Potency": "inactive"}, {"smiles": "OCC1=C[C@@H](O)[C@@H]2C=CO[C@@H](O[C@@H]3O[C@H](CO)[C@@H](O)[C@H](O)[C@H]3O)[C@H]12", "Potency": "inactive"}, {"smiles": "Cc1cc(C)c2nc(-c3ccccn3)cc(C(=O)Nc3ccc(S(=O)(=O)Nc4onc(C)c4C)cc3)c2c1", "Potency": "inactive"}, {"smiles": "COc1cc(/C=C/C(=O)OC[C@H]2O[C@@H](OC3OC=C(C(=O)O)C4C(O)CC(C)(O)C34)[C@H](O)[C@@H](O)[C@@H]2O)cc(OC)c1O", "note": "(some centres undefined)", "Potency": "inactive"}, {"smiles": "CC1(C)CC[C@]2(C(=O)O)[C@H](O)C[C@]3(C)C(=CCC4[C@@]5(C)CC[C@H](O[C@@H]6OC[C@@H](O)[C@H](O)[C@H]6O)[C@@](C)(C(=O)O)C5CC[C@]43C)[C@@H]2C1", "note": "(some centres undefined)", "Potency": "inactive"}, {"smiles": "COC(=O)CCC1(C)C(C(C)(C)O)C(O)CC2(C)Oc3c(C)c4c(c(OC)c3CC21)C(=O)OC4", "note": "(centres undefined)", "Potency": "inactive"}, {"smiles": "C=CC(C)(C)C12Nc3c(ccc4c3OC(C)(C)C=C4)C1(O)CC1C(=O)N3CCCC3C(=O)N12", "note": "(centres undefined)", "Potency": "inactive"}, {"smiles": "CCc1cccc2c3c([nH]c12)[C@@](CC)(CC(=O)O)OCC3", "Potency": "inactive"}, {"smiles": "CN(C)CC(c1ccc(O)cc1)C1(O)CCCCC1", "note": "(centres undefined)", "Potency": "inactive"}, {"smiles": "OC[C@@]1(O)CO[C@@H](OC[C@H]2O[C@@H](Oc3ccccc3)[C@H](O)[C@@H](O)[C@@H]2O)[C@@H]1O", "Potency": "inactive"}, {"smiles": "O=C(OC[C@H]1O[C@@H](Oc2ccccc2CO)[C@H](O)[C@@H](O)[C@@H]1O)c1ccccc1", "Potency": "inactive"}, {"smiles": "C[C@@H]1O[C@@H](O[C@@H]2\\C=C/C=C\\C=C/C=C\\C[C@H](C)OC(=O)/C=C\\[C@H]3O[C@@H]3C[C@H](O)C[C@]3(O)C[C@@H](O)[C@@H](C(=O)O)[C@H](C2)O3)[C@H](O)[C@H](N)[C@@H]1O", "Potency": "inactive"}, {"smiles": "C=C1[C@H](OC(C)=O)[C@H]2[C@@H](OC(=O)c3ccccc3)[C@@H](C)C[C@]2(O)[C@@H](OC(C)=O)[C@H](C)/C=C/C(C)(C)C(=O)[C@H](OC(C)=O)[C@H]1OC(C)=O", "Potency": "inactive"}, {"smiles": "COc1ccc(/C=C/C(=O)O[C@@H]2[C@@H](O[C@@H]3O[C@H](CO)[C@@H](O)[C@H](O)[C@H]3O)[C@@H](O)[C@H](O[C@H]3C4C=CO[C@@H](O[C@@H]5O[C@H](CO)[C@@H](O)[C@H](O)[C@H]5O)C4[C@@]4(CO)O[C@@H]34)O[C@H]2C)cc1", "note": "(some centres undefined)", "activity change, negative = cytotoxicity": "9.16% [at 11.6 µM]"}, {"smiles": "C[C@@H]1C(=O)O[C@H]2[C@H]1CC[C@@]1(C)C(=O)C=C[C@@](C)(O)[C@H]21", "Potency": "inactive"}, {"smiles": "COC(=O)c1ccccc1O[C@@H]1O[C@H](CO[C@@H]2OC[C@@H](O)[C@H](O)[C@H]2O)[C@@H](O)[C@H](O)[C@H]1O", "Potency": "inactive"}, {"smiles": "N[C@@H](CC(=O)Nc1ccc(Oc2cc(F)c(F)cc2Br)cc1)C(=O)O", "Potency": "inactive"}, {"smiles": "C[C@@]12CC3(S(=O)(=O)O)OC(O1)[C@]1(COC(=O)c4ccccc4)[C@H]3C[C@]21O[C@@H]1O[C@H](CO)[C@@H](O)[C@H](O)[C@H]1O", "Potency": "inactive"}, {"smiles": "CC(=O)O[C@@H]1[C@H](OC(C)=O)C[C@@]2(C)C(CC[C@@H](C)[C@]23Cc2c(O)cc4c(c2O3)CN([C@@H](CCC(=O)O)C(=O)O)C4=O)C1(C)C", "note": "(some centres undefined)", "Potency": "inactive"}, {"smiles": "C[C@@H]1O[C@@H](O[C@H]2[C@@H]3C=CO[C@@H](O[C@@H]4O[C@H](CO)[C@@H](O)[C@H](O)[C@H]4O)[C@@H]3[C@@]3(CO)O[C@@H]23)[C@H](O)[C@H](OC(=O)/C=C/c2ccc(O)c(O)c2)[C@H]1O", "Potency": "inactive"}, {"smiles": "CCc1cc(CC[C@]2(C3CCCC3)CC(O)=C(Cc3nc4nc(C)cc(C)n4n3)C(=O)O2)cc(CC)n1", "Potency": "inactive"}, {"smiles": "CN(C)C(=O)C(O)C(Cc1ccccc1)NC(=O)c1cc2cc(Cl)ccc2[nH]1", "note": "(centres undefined)", "Potency": "inactive"}, {"smiles": "COC(=O)c1[nH]c(=O)c2ccccc2c1-c1ccc[nH]1", "Potency": "inactive"}, {"smiles": "CCC(C)/C=C(C)/C=C/C1=CC2=CC(=O)C(C)(O)C(OC(C)=O)C2CO1", "note": "(centres undefined)", "Potency": "inactive"}]}]}
